Assay [1] in a line: qHTS assay to identify small molecule agonists of the hypoxia (HIF-1) signaling pathway - cell viability counter screen (AID 1224844; calls by dose curve; also: nearly all actives have a fitted effect of over 50% in size). The method in brief:
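Multiplexed with the HRE beta-lactamase assay, this viability read used CellTiter-Glo luminescence (30 min, RT) on HRE-bla ME-180 cells treated 17 hrs with compounds in 0.5% dialyzed FBS medium.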
(Quantitative high-throughput screening tests each substance at several concentrations.)

The nature of assay [2]: qHTS assay to identify small molecule agonists of H2AX (AID 1224845; active = well fitted activation curve with a large enough effect in the signal ratio in the repeat runs, not every such curve was filed as active; the % refers to the signal ratio). The method in brief:
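Phospho-H2AX Ser139 measured by HTRF (ex 320 nm; em 665 and 620 nm) after 24 hr antibody incubation. Compounds, 15 concentrations, 0.76% DMSO, were applied to CHO-K1 cells for 3hr at 37C before lysis.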

Assay [3] can be described thus: qHTS assay to identify small molecule agonists of the hypoxia (HIF-1) signaling pathway (AID 1224846; active = well fitted activation curve with a large enough effect in the signal ratio in the repeat runs, not every such curve was filed as active; the % refers to the signal ratio). In short, it runs like this:
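Hypoxia-pathway activation was scored as increased beta-lactamase from an HRE-controlled reporter in ME-180 cells; plated at 2,000 cells per well with 0.5% dialyzed FBS, they were exposed 17 hrs to compounds and then given CCF4-AM.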

Assay [4] in a line: qHTS assay to identify small molecule agonists of H2AX - cell viability counter screen (AID 1224847; calls by dose curve; also: nearly all actives have a fitted effect of over 30% in size; also: potency is read from the fitted curve at half-maximal effect). In short, it runs like this: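 After overnight plating of 1000 CHO-K1 cells per well, a 15-concentration compound series was applied for 3 hr at 37C. Luminescence from CellTiter-Glo, read following 30 min at room temperature, reflected cell viability.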
Assay [5] is described as follows: qHTS assay to identify small molecule antagonists of the estrogen related receptor (ERR) signaling pathway from Tox21 library (AID 1224848). Also: nearly all actives have a fitted effect of over 50% in size. Also: potency is read from the fitted curve at half-maximal effect. In short, it runs like this:
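Reading was by luminescence 30 min after ONE-Glo addition. Before that, ERR cells at 2,000 per well had rested 6 h at 37 C/5% CO2 and then received pin-tooled compounds in DMSO for 18 h at 37 C.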

The nature of assay [6]: qHTS assay to identify small molecule agonists of the estrogen related receptor (ERR) signaling pathway from Tox21 library (AID 1224849; calls by dose curve; also: nearly all actives have a fitted effect of over 15% in size). The following applies: ERR reporter cell line, ONE-Glo luciferase, 18 h; at 92.4 µM (top of the series) unless noted. The method in brief: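 Six hours post-seeding at 37 C/5% CO2, ERR cells receive DMSO-solubilised compounds; after 18 h at 37 C, ONE-Glo reagent is applied and luminescence recorded.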

The nature of assay [7]: qHTS RealTime-Glo MT Cell Viability Assay in HepG2 cells - 24 hour (AID 1224867). Also: nearly all actives have a fitted effect of over 50% in size. The method in brief: (§1)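 Real-time, nonlytic viability: 600 HepG2 cells/well mixed with NanoLuc enzyme plus prosubstrate; 5 h settle, compound (DMSO) added by pintool; luminescence monitored over 40 h at 37 C.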
Assay [8] can be described thus: qHTS RealTime-Glo MT Cell Viability Assay in HEK293 cells - 32 hour (AID 1224868). Also: nearly all actives have a fitted effect of over 50% in size. Also: potency is read from the fitted curve at half-maximal effect. In short, it runs like this: (§2)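 Cells + reagent dispensed (600 cells/well, HEK293) → 5 h at 37 C/5% CO2 → 23 nL compound in DMSO pinned → 40 h at 37 C → luminescence read at 0, 8, 16, 24, 32, 40 h.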
Assay [9] in a line: A CellTox Green Cytotoxicity Assay to monitor cytotoxicity in HEK293 cells - 0 hour (AID 1224869). Also: nearly all actives have a fitted effect of over 50% in size. The method in brief:
(§3)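 Seeding of HEK293 cells together with cytotoxicity dye preceded a 5 h incubation at 37 C/5% CO2. Test compounds in DMSO were then added and fluorescence monitored across 40 h.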

A short description of assay [10]: qHTS RealTime-Glo MT Cell Viability Assay in HepG2 cells - 40 hour (AID 1224870). Also: nearly all actives have a fitted effect of over 50% in size. The method in brief:
(§4)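 Real-time viability: cells seeded at 600 per well together with NanoLuc and cell-permeant prosubstrate, compounds added after 5 h incubation. Luminescence tracked at 0, 8, 16, 24, 32 and 40 h of exposure.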

The nature of assay [11]: A CellTox Green Cytotoxicity Assay to monitor cytotoxicity in HEK293 cells - 40 hour (AID 1224871). Also: nearly all actives have a fitted effect of over 45% in size. The method in brief:
as §3

A short description of assay [12]: qHTS RealTime-Glo MT Cell Viability Assay in HEK293 cells - 16 hour (AID 1224872). Also: nearly all actives have a fitted effect of over 50% in size. Also: potency is read from the fitted curve at half-maximal effect. The method in brief:
as §2

Assay [13] in a line: qHTS RealTime-Glo MT Cell Viability Assay in HepG2 cells - 8 hour (AID 1224873). Also: nearly all actives have a fitted effect of over 55% in size. Also: potency is read from the fitted curve at half-maximal effect. In short, it runs like this:
as §4

A short description of assay [14]: qHTS RealTime-Glo MT Cell Viability Assay in HEK293 cells - 40 hour (AID 1224874). Also: nearly all actives have a fitted effect of over 50% in size. Also: potency is read from the fitted curve at half-maximal effect. The settings on record: RealTime-Glo luminescence; max response: hits give low values. In short, it runs like this: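 Tox21 screen in HEK293 using RealTime-Glo MT chemistry, with cells and reagent co-dispensed. Luminescence proportional to viable cell number was captured at intervals during 40 h compound exposure at 37 C.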

The nature of assay [15]: A CellTox Green Cytotoxicity Assay to monitor cytotoxicity in HEK293 cells - 24 hour (AID 1224875). Also: nearly all actives have a fitted effect of over 45% in size. In short, it runs like this: as §3
A short description of assay [16]: A CellTox Green Cytotoxicity Assay to monitor cytotoxicity in HepG2 cells - 16 hour (AID 1224876). Also: nearly all actives have a fitted effect of over 45% in size. In short, it runs like this:
(§5)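 Nonlytic assay: viable cells exclude the dye, so fluorescence scales with cell death. HepG2 at 600 cells/well, compounds added after 5 h, signal read across 40 h.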

The nature of assay [17]: qHTS RealTime-Glo MT Cell Viability Assay in HepG2 cells - 32 hour (AID 1224877). Also: nearly all actives have a fitted effect of over 55% in size. In short, it runs like this: as §1
A short description of assay [18]: A CellTox Green Cytotoxicity Assay to monitor cytotoxicity in HepG2 cells - 24 hour (AID 1224878). Also: nearly all actives have a fitted effect of over 45% in size. The method in brief:
as §5

Assay [19] deals with Thyrotropin receptor (Homo sapiens) (UniProt P16473). Kind of assay: qHTS assay to identify small molecule agonists of the thyroid stimulating hormone receptor (TSHR) signaling pathway (AID 1224843; calls by dose curve; also: nearly all actives have a fitted effect of over 45% in size). In short, it runs like this:
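HEK293 cells stably bearing the thyrotropin receptor were plated at 800 cells/well and challenged with compound (30 min, RT). Accumulated cAMP was quantified via cAMP-d2 competing for cryptate-tagged antibody.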

A short description of assay [20]: A CellTox Green Cytotoxicity Assay to monitor cytotoxicity in HepG2 cells - 40 hour (AID 1224879). Also: nearly all actives have a fitted effect of over 40% in size. Also: potency is read from the fitted curve at half-maximal effect. In short, it runs like this:
as §5

The source of these data is PubChem BioAssay (Tox21).

Structures are written as SMILES. Values without a mark were called inactive. Records with an inconclusive call do not appear. Activity calls are given as the source filed them. Unless noted, calls follow the shape of the dose curve; as a rule, active = well fitted curve in the direction sought with a large enough effect in the repeat runs; inconclusive = weak or mixed curves; inactive = no such curve, though single readings can be large; an effect the other way counts as inactive or inconclusive.
% is scaled to controls: 0 for no effect and ±100 for the full control effect.

Thyrotropin receptor (Homo sapiens), sequence (P16473 whole entry, looked up): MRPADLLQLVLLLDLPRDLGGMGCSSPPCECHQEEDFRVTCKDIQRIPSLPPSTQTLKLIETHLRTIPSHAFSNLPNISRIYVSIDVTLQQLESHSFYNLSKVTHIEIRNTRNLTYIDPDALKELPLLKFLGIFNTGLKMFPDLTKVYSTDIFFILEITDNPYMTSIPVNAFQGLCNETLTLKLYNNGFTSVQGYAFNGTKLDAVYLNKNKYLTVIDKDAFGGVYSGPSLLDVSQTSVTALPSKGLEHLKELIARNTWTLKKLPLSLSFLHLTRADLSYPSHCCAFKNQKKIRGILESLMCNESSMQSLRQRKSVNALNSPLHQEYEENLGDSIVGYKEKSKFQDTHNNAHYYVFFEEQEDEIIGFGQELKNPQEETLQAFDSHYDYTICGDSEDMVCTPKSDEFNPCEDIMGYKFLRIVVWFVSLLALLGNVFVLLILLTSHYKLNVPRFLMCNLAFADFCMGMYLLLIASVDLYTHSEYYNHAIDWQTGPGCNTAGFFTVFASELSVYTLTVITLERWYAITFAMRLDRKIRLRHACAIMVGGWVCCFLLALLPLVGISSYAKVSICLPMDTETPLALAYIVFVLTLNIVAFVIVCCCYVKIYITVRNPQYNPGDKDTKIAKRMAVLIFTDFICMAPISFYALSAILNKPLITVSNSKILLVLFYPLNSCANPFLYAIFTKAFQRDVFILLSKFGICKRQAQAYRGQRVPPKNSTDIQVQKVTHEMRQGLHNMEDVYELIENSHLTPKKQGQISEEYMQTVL

Take `Nc1ccc(S(=O)(=O)O)cc1`: the Potency entry in assay [1], in assay [2], in [4], in [5], in [7] and in assay [8] was “inactive” throughout. The Potency entry in [9], in [10], in [11], in [12], in assay [13] and in assay [15] was “inactive” each time. In addition, the Potency entry in assay [16], in assay [17] and in [18] was “inactive” each time. Also, the outcome in assay [3] was inactive. Also, the activity change, positive = activation in assay [6] is 2.73%. Also, the max response in assay [14] was 0.165%.

`CC(Cl)C(Cl)Cl` (configuration not stated): the Potency result in assay [19], in [2], in [4], in assay [7], in assay [8] and in assay [10] was “inactive” each time. In addition, the Potency entry in assay [12], in [13], in [16], in assay [17], in assay [18] and in assay [20] was “inactive” throughout. In addition, the call in assay [3] was inactive. Moreover, in assay [14], the max response was -7.3%.

On to `COc1cc2c(N3CCN(C(=O)Nc4ccc(OC(C)C)cc4)CC3)ncnc2cc1OCCCN1CCCCC1`, for which the Potency entry in assay [19], in assay [2], in assay [4], in assay [7], in [16] and in [17] was “inactive” each time. Besides, in [3], the compound was called inactive. In addition, the Potency in [14] was 9.52 µM (active); in [20], 26.8 µM (active).

With `CCCc1c(OCCCOc2ccc(OCC(=O)O)cc2)ccc(C(C)=O)c1O`, the Potency entry in assay [19], in [5], in assay [7], in assay [8], in [9] and in assay [10] was “inactive” in each case. The Potency entry in assay [11], in [12], in assay [13], in [16], in [17] and in assay [18] was “inactive” in each case. Also, the Potency in assay [4] was 101 µM (active). Besides, the max response in assay [14] was -7.6%.

With `CC(CCO)CCc1ccccc1` (configuration not stated), the Potency entry in assay [1], in assay [4], in assay [7], in assay [8], in assay [9] and in [10] was “inactive” each time. For the same compound, the Potency entry in assay [11], in assay [12], in assay [13], in assay [15], in [16] and in assay [17] was “inactive” in each case. The Potency result in assay [18] and in assay [20] was “inactive” each time. Also, the result in assay [3] was inactive. Further, in [14], the max response was -8.5%.

`CO[C@H]1C=CO[C@@]2(C)Oc3c(C)c(O)c4c(O)c(c5c(c4c3C2=O)=NC2(CCN(CC(C)C)CC2)N=5)NC(=O)/C(C)=C\C=C/[C@H](C)[C@H](O)[C@@H](C)[C@@H](O)[C@@H](C)[C@H](OC(C)=O)[C@@H]1C`: the compound was called inactive in assay [3]. Moreover, the Potency in [4] was 98.6 µM (active); in assay [5], 30 µM (active); in [8] it was 38.1 µM (active); in assay [12], 42.7 µM (active); in assay [14], 38.1 µM (active); in assay [20], 47.9 µM (active). Moreover, the activity change, positive = activation in assay [6] is -63.3%. Moreover, the Potency entry in [9], in assay [10], in [11], in assay [15] and in assay [16] was “inactive” each time.

For the compound `CCOC(=O)C(C)Oc1ccc(Oc2nc3ccc(Cl)cc3o2)cc1` (configuration not stated), the Potency result in [1], in assay [4], in [5], in assay [11], in [16] and in [18] was “inactive” in each case. Further, the compound was called inactive in [3]. For the same compound, the activity change, positive = activation in assay [6] is -11.6%. In addition, the Potency is 49 µM (active) in assay [8], 21.9 µM (active) in assay [12] and 15.5 µM (active) in assay [13].

Consider `COCCOC(=O)C1=C(C)NC(C)=C(C(=O)OC/C=C/c2ccccc2)C1c1cccc([N+](=O)[O-])c1` (configuration not stated), for which the Potency entry in assay [1], in [2], in [9], in [10], in assay [11] and in assay [12] was “inactive” in each case. Further, the Potency result in assay [15], in assay [16], in assay [18] and in assay [20] was “inactive” throughout. For the same compound, the Potency in assay [5] is 7.5 µM (active). For the same compound, in assay [6], the activity change, positive = activation is -61.8% [at 42.5 µM].
